Test results from PubChem BioAssay (EPA / NIEHS).
Active and inactive are the calls of the source. How the source made its calls: active means hit-call score of the fitted dose curve at least 0.9, where 1 is the maximum; inactive means score below 0.9.

Key:
Details in all cases: mRNA level, 48 h; actives raise or lower the signal
[1] = read-out: Apolipoprotein A-V (APOA5) gene, APOA5 (gene 116519); assay: LTEA_HepaRG_APOA5: Life Technologies and Expression Analysis (LTEA) Assay for Apolipoprotein A-V (APOA5) gene using HepaRG (AID 2283474)
Method in brief: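 Readout is APOA5 transcript level by qRT-PCR on Fluidigm dynamic arrays, normalized to three housekeeping genes. HepaRG cultures received chemicals for 48 h at up to 100 uM (half-log steps, 0.5% DMSO), with gain or loss scored relative to DMSO.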

[2] = read-out: Apoptosis regulator Bcl-2 (Homo sapiens) (UniProt P10415); assay: LTEA_HepaRG_BCL2: Life Technologies and Expression Analysis (LTEA) Assay for Bcl-2 gene using HepaRG (AID 2283475);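 further: BCL2 transcript by TaqMan qRT-PCR normalised to ACTB GAPDH and POLR2A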
Method in brief: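 Expression change of BCL2 mRNA in HepaRG after 48 h dosing, quantified by TaqMan qRT-PCR against three endogenous controls. Concentration-response used eight points up to 100 uM, vehicle 0.5% DMSO.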

[3] = read-out: Bcl-2 (BID) gene, BID (gene 637); assay: LTEA_HepaRG_BID: Life Technologies and Expression Analysis (LTEA) Assay for Bcl-2 (BID) gene using HepaRG (AID 2283476)
Method in brief: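 Gain or loss of BID expression is fitted relative to 0.5% DMSO vehicle. Human HepaRG liver cells received a 48 h chemical exposure over an eight-point concentration range.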

Caspase-3 (Homo sapiens) = Caspase-3 (Homo sapiens) (UniProt P42574); assay: LTEA_HepaRG_CASP3: Life Technologies and Expression Analysis (LTEA) Assay for cysteine-aspartic acid protease (CASP3) using HepaRG (AID 2283477)
Chain of Caspase-3 (Homo sapiens) (P42574 whole entry, looked up): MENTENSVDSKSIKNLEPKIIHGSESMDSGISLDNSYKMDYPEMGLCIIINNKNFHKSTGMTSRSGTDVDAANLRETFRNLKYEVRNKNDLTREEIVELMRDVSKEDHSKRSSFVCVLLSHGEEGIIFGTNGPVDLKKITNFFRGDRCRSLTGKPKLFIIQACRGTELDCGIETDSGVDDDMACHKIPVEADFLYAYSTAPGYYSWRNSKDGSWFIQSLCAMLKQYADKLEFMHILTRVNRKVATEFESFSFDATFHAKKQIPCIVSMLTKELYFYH
Method in brief: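 Read-out is CASP3 mRNA level by TaqMan qRT-PCR in human HepaRG cells after 48 h chemical exposure. Eight half-log concentrations topping at 100 uM were tested in 0.5% DMSO; gain or loss was fitted relative to DMSO.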

[4] = read-out: Cytochrome P450 (CYP24A1), CYP24A1 (gene 1591); assay: LTEA_HepaRG_CYP24A1: Life Technologies and Expression Analysis (LTEA) Assay for Cytochrome P450 (CYP24A1) using HepaRG (AID 2283478)
Method in brief: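 HepaRG, 48 h chemical exposure, 8-pt half-log CRC from 100 uM, 0.5% DMSO vehicle, duplicates. Endpoint: CYP24A1 mRNA by Fluidigm TaqMan qRT-PCR, normalized ACTB/GAPDH/POLR2A; gain/loss fit vs DMSO.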

[5] = read-out: Cytochrome P450 (CYP1A2), CYP1A2 (gene 1544); assay: LTEA_HepaRG_CYP1A2: Life Technologies and Expression Analysis (LTEA) Assay for Cytochrome P450 (CYP1A2) using HepaRG (AID 2283479)
Method in brief: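 CYP1A2 transcript induction or loss, quantified by Fluidigm qRT-PCR against three housekeeping genes, was fitted bidirectionally against 0.5% DMSO controls. Human HepaRG cells received eight half-log concentrations from 100 uM over 48 h.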

[6] = read-out: cysteine-aspartic acid protease (CASP8), CASP8 (gene 841); assay: LTEA_HepaRG_CASP8: Life Technologies and Expression Analysis (LTEA) Assay for cysteine-aspartic acid protease (CASP8) using HepaRG (AID 2283480)
Method in brief: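 Differentiated HepaRG cells in serum-free induction medium, 48 h exposure, eight-point half-log series from 100 uM in 0.5% DMSO, duplicates. CASP8 mRNA by qRT-PCR, normalized to ACTB, GAPDH, POLR2A; bidirectional fit versus DMSO.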

[7] = read-out: Cytochrome P450 (CYP2B6), CYP2B6 (gene 1555); assay: LTEA_HepaRG_CYP2B6: Life Technologies and Expression Analysis (LTEA) Assay for Cytochrome P450 (CYP2B6) using HepaRG (AID 2283481)
Method in brief: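 HepaRG cells plated 48 h, switched to serum-free induction medium, then dosed 48 h (8 points, half-log from 100 uM, 0.5% DMSO). RNA isolated; CYP2B6 expression measured by qRT-PCR; gain or loss fitted relative to DMSO.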

CYP2C8 (gene 1558) = assay: LTEA_HepaRG_CYP2C8: Life Technologies and Expression Analysis (LTEA) Assay for CYP2C8 using HepaRG (AID 2283483)
Method in brief: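 Differentiated HepaRG cells in serum-free induction medium exposed 48 h in duplicate to 8 half-log concentrations from 100 uM in 0.5% DMSO. CYP2C8 mRNA by qRT-PCR normalized to ACTB, GAPDH, POLR2A; bidirectional fit versus DMSO.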

CYP2C9 (gene 1559) = assay: LTEA_HepaRG_CYP2C9: Life Technologies and Expression Analysis (LTEA) Assay for CYP2C9 using HepaRG (AID 2283484)
Method in brief: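 Differentiated human HepaRG cells in serum-free induction medium were exposed 48 h to chemicals in 8-point half-log series from 100 uM (0.5% DMSO), in duplicate. CYP2C9 mRNA was measured by qRT-PCR, normalized to ACTB/GAPDH/POLR2A, with bidirectional fitting versus DMSO.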

CYP2E1 (gene 1571) = assay: LTEA_HepaRG_CYP2E1: Life Technologies and Expression Analysis (LTEA) Assay for CYP2E1 using HepaRG (AID 2283485)
Method in brief: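 Differentiated HepaRG cells were treated in duplicate for 48 h with chemicals in 0.5% DMSO, from 100 uM downward in half-log dilutions. RNA was then analysed by qRT-PCR for CYP2E1 induction or loss.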

CYP4A11 (gene 1579) = assay: LTEA_HepaRG_CYP4A11: Life Technologies and Expression Analysis (LTEA) Assay for CYP4A11 using HepaRG (AID 2283486)
Method in brief: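 HepaRG, 48 h chem exposure, 8 conc (100 uM top, half-log), 0.5% DMSO vehicle; qRT-PCR readout, housekeeping-gene normalized; bidirectional curve fit vs DMSO baseline.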

[8] = read-out: DNA damage-inducible transcript 3 (DDIT3), DDIT3 (gene 1649); assay: LTEA_HepaRG_DDIT3: Life Technologies and Expression Analysis (LTEA) Assay for DNA damage-inducible transcript 3 (DDIT3) using HepaRG (AID 2283488)
Method in brief: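 Changes in DDIT3 transcript, in either direction relative to 0.5% DMSO vehicle, were quantified by TaqMan qRT-PCR after 48 h chemical exposure of HepaRG cells at 8 concentrations, maximum 100 uM.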

[9] = read-out: Pro-epidermal growth factor (Homo sapiens) (UniProt P01133); assay: LTEA_HepaRG_EGF: Life Technologies and Expression Analysis (LTEA) Assay for Epidermal growth factor (EGF) using HepaRG (AID 2283489)
Method in brief: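 HepaRG, 48 h dosing, 100 uM top, half-log x8, 0.5% DMSO. Readout: TaqMan qRT-PCR (Fluidigm array), housekeeping-normalized. Gain or loss of signal fit vs DMSO.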

[10] = read-out: Ezrin (EZR), EZR (gene 7430); assay: LTEA_HepaRG_EZR: Life Technologies and Expression Analysis (LTEA) Assay for Ezrin (EZR) using HepaRG (AID 2283491)
Method in brief: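 Read-out is EZR transcript level by qRT-PCR, normalized to three housekeeping genes and fitted bidirectionally against the DMSO control. Human HepaRG cells received test chemicals for 48 h at eight half-log concentrations up to 100 uM in 0.5% DMSO.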

[11] = read-out: Cytochrome P450 3A7 (Homo sapiens) (UniProt P24462); assay: LTEA_HepaRG_CYP3A7: Life Technologies and Expression Analysis (LTEA) Assay for CYP3A7 using HepaRG (AID 2283492)
Method in brief: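 Human HepaRG liver cells, 48 h post-plating, switched to serum-free induction medium and exposed in duplicate for 48 h. Dosing: 100 uM top, half-log dilutions, 8 points, 0.5% DMSO vehicle. Read-out: CYP3A7 mRNA, gain or loss fitted against DMSO baseline.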

CYP3A5 (gene 1577) = assay: LTEA_HepaRG_CYP3A5: Life Technologies and Expression Analysis (LTEA) Assay for CYP3A5 using HepaRG (AID 2283493)
Method in brief: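 mRNA induction or loss of CYP3A5 assessed in HepaRG after 48 h dosing, 100 uM top concentration, duplicate wells; TaqMan qRT-PCR with ACTB, GAPDH, POLR2A normalization; 0.5% DMSO as negative control.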

[12] = read-out: Cytochrome P450 3A4 (Homo sapiens) (UniProt P08684); assay: LTEA_HepaRG_CYP3A4: Life Technologies and Expression Analysis (LTEA) Assay for CYP3A4 using HepaRG (AID 2283487)
Method in brief: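 HepaRG, 48 h exposure, 8-pt CRC from 100 uM (half-log), 0.5% DMSO, duplicates; serum-free induction medium. Readout: CYP3A4 mRNA, qRT-PCR, ACTB/GAPDH/POLR2A normalization. Bidirectional fit vs DMSO.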

[13] = read-out: Early growth response protein 1 (EGR1) transcription factor, EGR1 (gene 1958); assay: LTEA_HepaRG_EGR1: Life Technologies and Expression Analysis (LTEA) Assay for Early growth response protein 1 (EGR1) transcription factor using HepaRG (AID 2283490)
Method in brief: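 Differentiated HepaRG cells in serum-free induction medium exposed 48 hours, duplicate, to 8 half-log concentrations up to 100 uM in 0.5% DMSO. EGR1 mRNA measured by TaqMan qRT-PCR, normalized to ACTB, GAPDH, POLR2A; bidirectional fit versus DMSO.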

Measured: AC50

Chain of Cytochrome P450 3A7 (Homo sapiens) (P24462 whole entry, looked up): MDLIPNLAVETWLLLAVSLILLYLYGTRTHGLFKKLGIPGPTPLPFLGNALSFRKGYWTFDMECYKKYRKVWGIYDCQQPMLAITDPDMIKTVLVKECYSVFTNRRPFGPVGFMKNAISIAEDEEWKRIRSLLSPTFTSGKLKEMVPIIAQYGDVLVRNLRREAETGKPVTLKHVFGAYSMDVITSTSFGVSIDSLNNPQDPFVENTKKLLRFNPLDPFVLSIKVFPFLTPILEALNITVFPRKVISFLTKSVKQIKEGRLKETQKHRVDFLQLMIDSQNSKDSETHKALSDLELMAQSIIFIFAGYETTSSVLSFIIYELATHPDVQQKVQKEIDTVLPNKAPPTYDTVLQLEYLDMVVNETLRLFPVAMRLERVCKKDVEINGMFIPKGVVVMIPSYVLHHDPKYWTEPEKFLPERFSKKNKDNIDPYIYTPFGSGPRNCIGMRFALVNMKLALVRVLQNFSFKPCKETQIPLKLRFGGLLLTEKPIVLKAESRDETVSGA
Chain of Cytochrome P450 3A4 (Homo sapiens) (P08684 whole entry, looked up): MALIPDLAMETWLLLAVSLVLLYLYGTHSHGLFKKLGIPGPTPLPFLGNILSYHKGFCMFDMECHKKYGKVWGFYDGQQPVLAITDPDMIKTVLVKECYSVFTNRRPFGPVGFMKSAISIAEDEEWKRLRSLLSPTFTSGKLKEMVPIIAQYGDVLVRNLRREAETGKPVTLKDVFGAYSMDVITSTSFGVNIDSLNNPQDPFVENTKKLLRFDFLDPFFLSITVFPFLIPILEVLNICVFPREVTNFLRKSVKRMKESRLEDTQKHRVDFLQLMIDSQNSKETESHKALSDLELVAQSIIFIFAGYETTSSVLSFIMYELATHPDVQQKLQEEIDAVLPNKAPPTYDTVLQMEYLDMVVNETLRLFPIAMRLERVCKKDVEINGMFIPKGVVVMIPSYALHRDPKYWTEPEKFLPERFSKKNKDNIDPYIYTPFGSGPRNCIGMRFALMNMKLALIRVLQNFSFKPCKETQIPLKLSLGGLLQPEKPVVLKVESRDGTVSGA
Chain of Apoptosis regulator Bcl-2 (Homo sapiens) (P10415 whole entry, looked up): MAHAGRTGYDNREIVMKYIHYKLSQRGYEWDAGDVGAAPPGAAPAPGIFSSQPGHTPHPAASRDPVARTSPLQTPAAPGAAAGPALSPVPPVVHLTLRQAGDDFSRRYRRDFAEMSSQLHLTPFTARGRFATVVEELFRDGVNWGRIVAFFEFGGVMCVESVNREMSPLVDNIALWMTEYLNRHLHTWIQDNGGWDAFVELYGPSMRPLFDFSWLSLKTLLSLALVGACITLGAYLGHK

CCOP(=O)(NC(C)C)Oc1ccc(SC)c(C)c1 (configuration not stated)
active: [7] 22.5 µM | CYP2E1 (gene 1571) 34.3 µM | CYP4A11 (gene 1579) 22.4 µM
not listed: [12] | [13]
inactive: all other assays above

S=C1NCCN1
active: [7] 10.3 µM
not listed: [13]
inactive: all other assays above

CCCOCC(=Nc1ccc(Cl)cc1C(F)(F)F)n1ccnc1
active: [7] 30.4 µM | CYP2C9 (gene 1559) 20.3 µM | CYP2E1 (gene 1571) 13.2 µM | CYP4A11 (gene 1579) 23 µM | [12] 73.5 µM | [8] 72.4 µM | [11] 23 µM | CYP3A5 (gene 1577) 71 µM
not listed: CYP2C8 (gene 1558)
inactive: all other assays above

O=C(O)c1cc(Oc2ccc(C(F)(F)F)cc2Cl)ccc1[N+](=O)[O-]
active: [7] 50 µM | CYP2C8 (gene 1558) 8.77 µM | CYP4A11 (gene 1579) 50 µM | [11] 50 µM | CYP3A5 (gene 1577) 50 µM
not listed: [12] | [13]
inactive: all other assays above

CON=C(C(=O)OC)c1ccccc1CON=C(C)c1cccc(C(F)(F)F)c1
active: CYP2E1 (gene 1571) 25.4 µM | [12] 13.1 µM | [11] 19.5 µM | CYP3A5 (gene 1577) 50 µM
not listed: CYP2C8 (gene 1558) | [13]
inactive: all other assays above
